{"source": "PubChem BioAssay (EPA / NIEHS)", "note": "Activity calls are given as the source filed them. Rule for the calls: active = hit-call score of the fitted dose curve at least 0.9, where 1 is the maximum; inactive = score below 0.9.", "data": [{"read-out": "Hypoxia-inducible factor 1-alpha (Homo sapiens) (UniProt Q16665)", "experiment": "LTEA_HepaRG_HIF1A: Life Technologies and Expression Analysis (LTEA) Assay for Hypoxia-inducible factor 1 (HIF1A) Trancription factor using HepaRG (AID 2283503);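 note: HIF1A transcript by TaqMan qRT-PCR normalized to ACTB GAPDH and POLR2A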", "details": "mRNA level, 48 h; actives raise or lower the signal", "procedure": "LTEA_HepaRG is a cell based, multiplexed-readout assay that uses HepaRG, a human liver cell line, with measurements taken at 48 hours after chemical dosing on a 96-well plate.LTEA_HepaRG_HIF1A is one of 102 assay component(s) measured in the LTEA HepaRG cell culture assay. It is a marker of Cell proliferation, survival, death.Data from the assay component LTEA_HepaRG_HIF1A was analyzed into 1 endpoint. This assay endpoint, LTEA_HepaRG_HIF1A, was analyzed with bidirectional fitting relative to DMSO as the negative control and baseline of activity. Using a type of inducible reporter, measures of mRNA induction for gain or loss-of-signal activity can be used to understand regulation of transcription factor activity. To generalize the intended target to other relatable targets, this assay endpoint is annotated to the dna binding intended target family, where the subfamily is basic helix-loop-helix protein.\nA total of 1060 chemcials from the ToxCast library were tested in eight-point concentration-response experiments. Cell culture and cytotoxicity assays were conducted at Thermo Fisher Scientific's Custom Services facility (Madison, WI). A single lot of human HepaRG cells (Thermo Fisher Scientific, Frederick, MD) was used for the cell culture experiments. 96-well format collagen type I coated plates of human HepaRG cells were prepared using established methods. Briefly, cryopreserved HepaRG cells were thawed, plated at a density of approximately 100,000 cells/well in HepaRG Thaw, Plate, and General Purpose media (HPRG770, Thermo Fisher Scientific), and incubated for 48 hours. 0.5% DMSO was selected as vehicle control to balance the requisite need of DMSO in HepaRG cultures to maintain differentiation (for example, baseline metabolism, proportions of hepatocytes vs. cholangiocytes), while enabling further hepatic receptor pathway activation (for example, PXR and CAR) in response to chemical exposure. 48 hours after plating, the culture medium was replaced with HepaRG Serum-Free Incudtion Media. Cells were exposed to each test chemical in duplicate and maintained in CO2 incubators for another 48 hours. Chemical plates were thawed to room temperature and 200x concentrations of treatment groups were prepared. 8-point conentration-reponse curves were made with the highest exposure at 100 uM, followed by half-log dilutions, all in 0.5% DMSO. Each test plate contained variouse controls, induction positive controls (1mM phenobarbital), cytotoxicity positive controls ([…] aflatoxin B1), vehicle controls (0.5% DMSO), and total lysis controls (0.5% DMSO). Cell morphology images were taken using an Essen IncuCyte FLR automated microscope, with six 96-well plates imaged in about 24 minutes. Images were captured and exported and JPEG files. Spent culture media was transfered to black-well plates for the LDH assay, and remaining media was sorted at -80 C for later use. Cells were treated with RLT buffer and frozen until shipped for gene expression analysis. Total RNA was isolated from the cell suspension in 75 uL of Buffer RLT (Qiagen, Germantown, MD 20874) by Quintiles/Expression Analysis (Durham, NC) using a custom isolation procedure. Total RNA from each plate well was transferred to a preamplification plate. Fluidigm's 96.96 Dynamic ArrayTM (Fluidigm, Amsterdam, the Netherlands) technology was used for gene expression analyses by quantitative reverse transcription polymerase chain reaction (qRT-PCR, performed by Quintiles/Expression Analysis, Durham, NC)89. Standard TaqManTM Assays (Applied Biosystems/ThermoFisher Scientific, Foster City, CA) were used to assess the expression of 93 genes selected based on their selectivity and sensitivity to important hepatic receptors known to be modulated by environmental chemicals; importance in human hepatocyte functionality; and hepatotoxicity. […]", "values": [{"smiles": "c1ccc2cc3c(ccc4ccccc43)cc2c1", "outcome": "inactive"}, {"smiles": "O=C(O)c1ccccc1C(c1ccc(O)cc1)c1ccc(O)cc1", "outcome": "inactive"}, {"smiles": "Oc1cc2ccccc2c2ccccc12", "outcome": "inactive"}, {"smiles": "CCCCC(CC)COC(=O)CCCCC(=O)OCc1ccccc1", "note": "(stereo not given)", "outcome": "inactive"}, {"smiles": "CCCCCCCCCCCCc1ccccc1S(=O)(=O)O", "AC50": "14.4 µM (active)"}, {"smiles": "CCCCC(CC)COC(=O)CCCCC(=O)OCC(CC)CCCC", "note": "(stereo not given)", "outcome": "inactive"}, {"smiles": "c1ccc2c(c1)Cc1ccccc1-2", "outcome": "inactive"}, {"smiles": "CCN(CC)CCNc1ccc(CNC=O)c2sc3ccc(OC)cc3c(=O)c12", "AC50": "75.5 µM (active)"}, {"smiles": "NC(=O)N(O)[C@@H]1C=C[C@H](Oc2cccc(Oc3ccc(F)cc3)c2)C1", "AC50": "78.7 µM (active)"}, {"smiles": "CC(O)CO", "note": "(stereo not given)", "outcome": "inactive"}, {"smiles": "COCC(C)OCC(C)O", "note": "(stereo not given)", "outcome": "inactive"}, {"smiles": "CCC(C)(C)C1CCC(O)CC1", "note": "(stereo not given)", "outcome": "inactive"}, {"smiles": "O=[N+]([O-])c1ccc(O)cc1", "outcome": "inactive"}, {"smiles": "OCCC(F)(F)C(F)(F)C(F)(F)C(F)(F)C(F)(F)C(F)(F)F", "outcome": "inactive"}, {"smiles": "CCCCCCCCCCCCN1CCCC1=O", "outcome": "inactive"}, {"smiles": "CC(C)(C)c1cccc(C(C)(C)C)c1O", "outcome": "inactive"}, {"smiles": "CCc1ccc(CCOc2ccc(CC3SC(=O)NC3=O)cc2)nc1", "note": "(stereo not given)", "outcome": "inactive"}, {"smiles": "ClC1=C(Cl)C(Cl)(Cl)C(Cl)=C1Cl", "outcome": "inactive"}, {"smiles": "Oc1cccc(O)c1", "outcome": "inactive"}, {"smiles": "O=C(O)Cc1cc(I)c(Oc2cc(I)c(O)c(I)c2)c(I)c1", "AC50": "21.5 µM (active)"}, {"smiles": "OC1CCCCC1", "outcome": "inactive"}, {"smiles": "CCCCCCCCC(=O)O", "outcome": "inactive"}, {"smiles": "COC(=O)CCCCC(=O)OC", "outcome": "inactive"}, {"smiles": "CC(C)CCCCCCOC(=O)CCCCC(=O)OCCCCCCC(C)C", "outcome": "inactive"}, {"smiles": "CC(C)(C)CC(C)(C)c1ccc(O)c(-n2nc3ccccc3n2)c1", "outcome": "inactive"}, {"smiles": "CCCCOCCO", "outcome": "inactive"}, {"smiles": "c1ccc2c(c1)ccc1ccccc12", "outcome": "inactive"}, {"smiles": "N#C[C@@H]1CC(F)(F)CN1C(=O)CNC1CC2CCC(C1)N2c1ncccn1", "note": "(stereo not given in full)", "outcome": "inactive"}, {"smiles": "OCCC(F)(F)C(F)(F)C(F)(F)C(F)(F)C(F)(F)C(F)(F)C(F)(F)C(F)(F)F", "outcome": "inactive"}, {"smiles": "CCOC(=O)CC(O)(CC(=O)OCC)C(=O)OCC", "outcome": "inactive"}, {"smiles": "CCCOC(=O)c1ccc(O)cc1", "outcome": "inactive"}, {"smiles": "CCC(=C(c1ccc(O)cc1)c1ccc(OCCN(C)C)cc1)c1ccccc1", "AC50": "83.8 µM (active)"}, {"smiles": "CCCCCCCCCCCCCCCS(=O)(=O)Oc1ccccc1", "outcome": "inactive"}, {"smiles": "O=C(OCCOCCOC(=O)c1ccccc1)c1ccccc1", "outcome": "inactive"}, {"smiles": "C=C(C)C(=O)OCCC(F)(F)C(F)(F)C(F)(F)C(F)(F)C(F)(F)C(F)(F)F", "outcome": "inactive"}, {"smiles": "Cc1cc(C)c(O)c(C)c1", "outcome": "inactive"}, {"smiles": "COc1ccc([N+](=O)[O-])cc1N", "outcome": "inactive"}, {"smiles": "COCC(C)O", "note": "(stereo not given)", "outcome": "inactive"}, {"smiles": "CC#C[C@]1(O)CC[C@H]2[C@@H]3CCC4=CC(=O)CCC4=C3[C@@H](c3ccc(N(C)C)cc3)C[C@@]21C", "AC50": "85.5 µM (active)"}, {"smiles": "CN(C)C=O", "outcome": "inactive"}]}]}
